PubChem BioAssay (Tox21)
Values joined by “and” are separate entries in the source; they are usually repeats but may differ in a detail not shown here. Equal values may be shown once. Results filed as inconclusive are left out. More than one record can exist for a structure, and the calls need not agree. Active and inactive are the calls of the source. Calls follow the shape of the dose curve; as a rule, active = well fitted inhibition curve with a large enough effect in the signal ratio in the repeat runs (not every such curve was filed as active); inconclusive = weak or mixed curves; inactive = flat fitted curve, though single readings scatter; the % refers to the signal ratio.

Each compound was assayed against Progesterone receptor (Homo sapiens) (UniProt P06401) (assay: qHTS assay to identify small molecule antagonists of the progesterone receptor (PR) signaling pathway (AID 1346795)). Settings: PR-UAS-bla HEK293T, beta-lactamase FRET ratio, 16 h; series mostly up to 92.4 µM; activity change, negative = inhibition: at the top concentration.
Description: National Center for Advancing Translational Sciences [NCATS]
NIH Chemical Genomics Center [NCGC]
U.S. Environmental Protection Agency [EPA]
National Institutes of Environmental Health Sciences [NIEHS]
National Toxicology Program [NTP]
U.S. Food and Drug Administration [FDA]
Progesterone receptor (PR), a nuclear hormone receptor, plays an important role in development, metabolic homeostasis and reproduction. […] Endocrine disrupting chemicals (EDCs) and their interactions with steroid hormone receptors like PR causes disruption of normal endocrine function. To identify the compounds that inhibit PR signaling, a PR-UAS-bla GripTite cell line i.e. PR-UAS-bla HEK293T (Invitrogen, Carlsbad, CA, USA) containing a beta-lactamase reporter gene under the control of an Upstream Activator Sequence (UAS) was used to screen Tox21 10K compound library.
Tox21 Assay Protocol Summary:
PR-UAS-bla HEK293T cells were dispensed at 3,000 cells/4 uL of assay medium containing 2% charcoal stripped FBS per well into black wall/clear-bottom 1536-well plates using a Multidrop Combi (ThermoFisher Scientific, Waltham, MA) dispenser. After the assay plates were incubated at a 37C and 5% CO2 for 6 hr, 23 nL of compounds dissolved in DMSO, positive controls or DMSO only was transferred to the assay plate by a Pintool station (Kalypsys, San Diego, CA), followed by addition of 1 uL (1nM as final concentration) of Promegestone (R5020) in assay medium using a BioRAPTR FRD (Flying Reagent Dispenser, Aurora Discovery, San Diego, CA). The plates were incubated at 37C and 5% CO2 for 16 hr. Then 1 uL of LiveBLAzer B/G FRET substrate was added using a FRD. After the plates were incubated at room temperature for 2 hours, fluorescence intensity was measured by an Envision plate reader (PerkinElmer, Shelton, CT).
% is scaled to controls: 0 for no effect and ±100 for the full control effect; potency is read from the fitted curve at half-maximal effect.

Chain of Progesterone receptor (Homo sapiens) (P06401 whole entry, looked up): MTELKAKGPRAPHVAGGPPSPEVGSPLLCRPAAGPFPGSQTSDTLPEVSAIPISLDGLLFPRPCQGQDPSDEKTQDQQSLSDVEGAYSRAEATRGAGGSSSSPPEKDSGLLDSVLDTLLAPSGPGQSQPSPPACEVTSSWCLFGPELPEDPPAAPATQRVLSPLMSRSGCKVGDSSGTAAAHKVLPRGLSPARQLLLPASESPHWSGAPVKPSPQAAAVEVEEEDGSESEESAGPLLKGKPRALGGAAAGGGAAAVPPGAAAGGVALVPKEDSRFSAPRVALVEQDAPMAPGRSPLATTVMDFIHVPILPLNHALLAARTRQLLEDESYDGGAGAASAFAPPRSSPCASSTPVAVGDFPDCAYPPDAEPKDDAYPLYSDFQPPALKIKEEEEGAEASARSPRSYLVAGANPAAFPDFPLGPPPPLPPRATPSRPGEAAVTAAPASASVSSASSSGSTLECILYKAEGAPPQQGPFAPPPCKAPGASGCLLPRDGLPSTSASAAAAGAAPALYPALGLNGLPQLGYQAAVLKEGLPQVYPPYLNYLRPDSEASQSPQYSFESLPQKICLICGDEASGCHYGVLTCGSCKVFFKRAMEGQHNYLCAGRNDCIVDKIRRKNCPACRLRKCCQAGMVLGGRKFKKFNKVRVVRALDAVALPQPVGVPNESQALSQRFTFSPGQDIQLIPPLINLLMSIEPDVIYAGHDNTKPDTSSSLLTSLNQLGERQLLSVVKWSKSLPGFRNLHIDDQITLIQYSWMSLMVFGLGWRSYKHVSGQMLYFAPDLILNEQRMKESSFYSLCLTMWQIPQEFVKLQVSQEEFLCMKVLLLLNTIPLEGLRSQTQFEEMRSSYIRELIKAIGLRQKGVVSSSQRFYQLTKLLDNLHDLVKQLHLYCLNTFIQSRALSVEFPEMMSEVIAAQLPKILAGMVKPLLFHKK

| Structure (SMILES) | activity change, negative = inhibition | Potency |
| --- | --- | --- |
| CCCN1CCC[C@@H]2Cc3[nH]ncc3C[C@H]21 | 4.56% [at 42.5 µM] (inactive) |  |
| CCOC(=O)C(SP(=S)(OC)OC)c1ccccc1 (stereo not given) |  | 48.6 µM (active) |
| Oc1ccc2c3c1O[C@H]1[C@@H](O)C=C[C@H]4[C@@H](C2)NCC[C@@]341 | -28.5% (inactive) |  |
| C=CC1(C)OC(=O)N(c2cc(Cl)cc(Cl)c2)C1=O (stereo not given) |  | 21.6 µM (active) |
| COC(=O)c1ccccc1CS(=O)(=O)NC(=O)Nc1nc(OC)cc(OC)n1 | 6.37% (inactive) |  |
| CC(C)[N+](C)(CCC(C(N)=O)(c1ccccc1)c1ccccc1)C(C)C | -0.189% [at 42.5 µM] (inactive) |  |
| CCOC(=O)CC(SP(=S)(OC)OC)C(=O)OCC (stereo not given) | -4.9% [at 42.5 µM] (inactive) |  |
| CN(CCO)CCO | 1.48% (inactive) |  |
| Cc1cccc2sc3nncn3c12 | 8.71% (inactive) |  |
| CCOc1cc(OP(=S)(OC)OC)nc(CC)n1 | 10.8% (inactive) |  |
| Clc1nc(Cl)nc(Nc2ccccc2Cl)n1 | 7.04% (inactive) |  |
| COc1ccc2c(C(=O)c3ccc(Cl)cc3)c(C)n(CC(=O)O)c2c1 | -0.742% [at 42.5 µM] (inactive) |  |
| CCN[C@@H](C)Cc1ccccc1 | 0.195% (inactive) |  |
| CC1N=C(N)OC1c1ccccc1 (stereo not given) | 1.53% (inactive) |  |
| ClCCCCCCCl | 7.61% (inactive) |  |
| CCC(C(N)=O)N1CCCC1=O (stereo not given) | -12% [at 42.5 µM] (inactive) |  |
| CC[C@@H](CO)NC(=O)[C@@H]1C=C2c3cccc4c3c(cn4C)C[C@H]2N(C)C1 | 0.814% [at 42.5 µM] (inactive) |  |
| CC(=O)CN(CC(C)=O)N=O | 6.47% (inactive) |  |
| CC#Cc1cc(C)nc(Nc2ccccc2)n1 |  | 24.3 µM (active) |
| BrCC1CO1 (stereo not given) | 3.29% (inactive) |  |

| Structure (SMILES) | activity change, negative = inhibition | Potency |
| --- | --- | --- |
| O=CCCl | 8.06% (inactive) |  |
| CCC(CC)(CNC(=O)CCCO)c1cccc(OC)c1 | 3.42% [at 42.5 µM] (inactive) |  |
| C[C@]12C=CC(=O)C=C1CC[C@@H]1[C@@H]2CC[C@@]2(C)[C@H]1CC[C@]2(C)O | -10.5% [at 42.5 µM] (inactive) |  |
| CC(C)c1ccc(O)cc1 | 1.18% (inactive) |  |
| Nc1c(Cl)c(F)nc(OCC(=O)O)c1Cl | 10.5% (inactive) |  |
| COC(=O)[C@@H](N)CCCN/C(N)=N/[N+](=O)[O-] | 0.54% [at 42.5 µM] (inactive) |  |
| C=CCN1CC[C@]23CCCC[C@H]2[C@H]1Cc1ccc(O)cc13 | -0.867% [at 42.5 µM] (inactive) |  |
| CC(=NC#N)N(C)Cc1ccc(Cl)nc1 | 13.6% (inactive) |  |
| O=C(NC(=O)c1c(F)cccc1F)Nc1cc(Cl)c(F)c(Cl)c1F | -15.2% (inactive) |  |
| O=C1C2CC=CCC2C(=O)N1SC(Cl)(Cl)Cl (stereo not given) |  | inactive and 42.6 µM (active) |
| O=c1[nH]c2ccccc2n1C1CCNCC1 | 14.6% [at 42.5 µM] (inactive) |  |
| N=C(N)[Se] | 0.331% (inactive) |  |
| O=C(CCl)NCO | 4.07% (inactive) |  |
| N[C@@H]1C[C@H]1c1ccccc1 | 9.61% [at 42.5 µM] (inactive) |  |
| COc1cc(CCN)cc(OC)c1OC | 2.61% (inactive) |  |
| CC(C)(C)NC[C@H](O)c1ccc(O)cc1Cl | 9.61% [at 42.5 µM] (inactive) |  |
| O=c1[nH]oc2c1CCNC2 | 0.564% [at 42.5 µM] (inactive) |  |
| C#CC(C)(C)O | 5.51% (inactive) |  |
| N#CN=C1SCCN1Cc1ccc(Cl)nc1 | 9.47% (inactive) |  |
| CCOC(=O)COc1ccc(Cl)cc1Cl | 8.88% (inactive) |  |
